Test results from PubChem BioAssay AID1159580 (chemical genetic matrix, 2015).
The whole screen tested about 5,500 compounds, of which about 2,000 (36%) were called active. Roughly 18% stayed inconclusive and do not appear here. Cut-off read from the data, not from the text of the source: active = normalized growth mostly below about 0.91 (no sharp cut-off); inconclusive = no clear call, values can overlap the other calls; inactive = mostly above about 0.92. The list shows a part of the results.

Assay: chemical genetic growth profiling, strain panel (AID 1159580);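 note: tested at 20 µM; growth read once vehicle control cultures reached saturation at 30 °C; 1 = growth at the plate median or of vehicle wells; lower values mean less growth of the strain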
Conditions: growth OD

Measured: normalized growth

C=C1C(C)C2C(Cc3ccccc3)NC(=O)C23OC(=O)/C=C/C(=O)CCCC(C)C/C=C/C3C1O (stereo unspecified)
inactive: S. cerevisiae deletion strains, locus YAL013W, strain DEP1, hits give low values 0.981 | S. cerevisiae deletion strains, locus YBR021W, strain FUR4, hits give low values 0.956 | S. cerevisiae deletion strains, locus YBR229C, strain ROT2, hits give low values 1.01 | S. cerevisiae deletion strains, locus YCL029C, strain bik1, hits give low values 1.01 | S. cerevisiae deletion strains, locus YDL035C, strain GPR1, hits give low values 0.952 | S. cerevisiae deletion strains, locus YDL074C, strain BRE1, hits give low values 0.987 | S. cerevisiae deletion strains, locus YDL101C, strain DUN1, hits give low values 1.01 | S. cerevisiae deletion strains, locus YDL134C, strain PPH21, hits give low values 0.984 | S. cerevisiae deletion strains, locus YDL185W, strain tfp1, hits give low values 1.02 | S. cerevisiae deletion strains, locus YDL192W, strain arf1, hits give low values 0.994 | S. cerevisiae deletion strains, locus YDR101C, strain arx1, hits give low values 1 | S. cerevisiae deletion strains, locus YDR150W, strain NUM1, hits give low values 0.985 | S. cerevisiae deletion strains, locus YDR162C, strain NBP2, hits give low values 0.912 | S. cerevisiae deletion strains, locus YDR318W, strain mcm21, hits give low values 0.958 | S. cerevisiae deletion strains, locus YDR502C, strain sam2, hits give low values 0.998 | S. cerevisiae deletion strains, locus YEL061C, strain CIN8, hits give low values 1.01 | S. cerevisiae deletion strains, locus YER110C, hits give low values 1.01 | S. cerevisiae deletion strains, locus YER155C, strain BEM2, hits give low values 0.995 | S. cerevisiae deletion strains, locus YER167W, strain BCK2, hits give low values 0.974 | S. cerevisiae deletion strains, locus YGL078C, strain dbp3, hits give low values 0.99 | S. cerevisiae deletion strains, locus YGL086W, strain mad1, hits give low values 0.998 | S. cerevisiae deletion strains, locus YGL248W, strain PDE1, hits give low values 0.973 | S. cerevisiae deletion strains, locus YGR078C, strain PAC10, hits give low values 0.864 | S. cerevisiae deletion strains, locus YGR135W, strain pre9, hits give low values 0.99 | S. cerevisiae deletion strains, locus YGR252W, strain gcn5, hits give low values 0.966 | S. cerevisiae deletion strains, locus YHR079C, strain IRE1 (second series), hits give low values 1.01 | S. cerevisiae deletion strains, locus YHR094C, strain hxt1, hits give low values 1 | S. cerevisiae deletion strains, locus YHR129C, strain ARP1, hits give low values 0.972 | S. cerevisiae deletion strains, locus YHR200W, strain rpn10, hits give low values 1.01 | S. cerevisiae deletion strains, locus YIL066C, strain RNR3, hits give low values 0.988 | S. cerevisiae deletion strains, locus YIL073C, strain SPO22, hits give low values 0.815 | S. cerevisiae deletion strains, locus YIL125W, strain kgd1, hits give low values 0.99 | S. cerevisiae deletion strains, locus YIR030C, strain dcg1, hits give low values 1.01 | S. cerevisiae deletion strains, locus YJL095W, strain BCK1, hits give low values 1.01 | S. cerevisiae deletion strains, locus YJL134W, strain LCB3, hits give low values 1 | S. cerevisiae deletion strains, locus YJL168C, strain set2, hits give low values 1.01 | S. cerevisiae deletion strains, locus YJL187C, strain SWE1 (second series), hits give low values 1.01 | S. cerevisiae deletion strains, locus YJR043C, strain POL32, hits give low values 0.975 | S. cerevisiae deletion strains, locus YJR075W, strain HOC1, hits give low values 1.03 | S. cerevisiae deletion strains, locus YKL009W, strain mrt4, hits give low values 1.02 | S. cerevisiae deletion strains, locus YKL068W, hits give low values 0.993 | S. cerevisiae deletion strains, locus YKL085W, strain MDH1 (second series), hits give low values 0.977 | S. cerevisiae deletion strains, locus YKL085W, strain MDH1, hits give low values 0.977 | S. cerevisiae deletion strains, locus YKL190W, strain CNB1, hits give low values 1 | S. cerevisiae deletion strains, locus YKR001C, strain vps1, hits give low values 0.935 | S. cerevisiae deletion strains, locus YLR039C, strain RIC1, hits give low values 0.893 | S. cerevisiae deletion strains, locus YLR058C, strain SHM2, hits give low values 1.01 | S. cerevisiae deletion strains, locus YLR102C, strain apc9, hits give low values 1.01 | S. cerevisiae deletion strains, locus YLR268W, strain sec22, hits give low values 1.03 | S. cerevisiae deletion strains, locus YLR330W, strain CHS5, hits give low values 0.988 | S. cerevisiae deletion strains, locus YLR342W, strain FKS1 (second series), hits give low values 0.805 | S. cerevisiae deletion strains, locus YLR371W, strain rom2, hits give low values 1.02 | S. cerevisiae deletion strains, locus YLR418C, strain cdc73, hits give low values 0.94 | S. cerevisiae deletion strains, locus YML016C, strain PPZ1, hits give low values 1 | S. cerevisiae deletion strains, locus YML032C, strain rad52, hits give low values 1.01 | S. cerevisiae deletion strains, locus YML124C, strain tub3, hits give low values 1.01 | S. cerevisiae deletion strains, locus YMR078C, strain ctf18, hits give low values 1.01 | S. cerevisiae deletion strains, locus YMR223W, strain ubp8, hits give low values 0.986 | S. cerevisiae deletion strains, locus YMR263W, strain SAP30, hits give low values 1 | S. cerevisiae deletion strains, locus YNL067W, strain RPL9B, hits give low values 0.975 | S. cerevisiae deletion strains, locus YNL128W, strain TEP1, hits give low values 0.973 | S. cerevisiae deletion strains, locus YNL153C, strain GIM3, hits give low values 0.989 | S. cerevisiae deletion strains, locus YNL233W, strain BNI4, hits give low values 1.02 | S. cerevisiae deletion strains, locus YNL250W, strain rad50, hits give low values 1.01 | S. cerevisiae deletion strains, locus YNL271C, strain bni1, hits give low values 0.96 | S. cerevisiae deletion strains, locus YNL322C, strain KRE1, hits give low values 1.01 | S. cerevisiae deletion strains, locus YNR052C, strain pop2, hits give low values 1.01 | S. cerevisiae deletion strains, locus YOL006C, strain TOP1, hits give low values 0.79 | S. cerevisiae deletion strains, locus YOL012C, strain htz1 0.448 | S. cerevisiae deletion strains, locus YOL147C, strain pex11, hits give low values 1 | S. cerevisiae deletion strains, locus YOR061W, strain CKA2, hits give low values 0.996 | S. cerevisiae deletion strains, locus YOR069W, strain VPS5, hits give low values 1 | S. cerevisiae deletion strains, locus YOR136W, strain idh2, hits give low values 0.991 | S. cerevisiae deletion strains, locus YOR144C, strain elg1, hits give low values 1 | S. cerevisiae deletion strains, locus YOR184W, strain ser1, hits give low values 0.992 | S. cerevisiae deletion strains, locus YOR316C, strain cot1, hits give low values 1.01 | S. cerevisiae deletion strains, locus YPL055C, strain LGE1, hits give low values 0.97 | S. cerevisiae deletion strains, locus YPL241C, strain CIN2, hits give low values 1 | S. cerevisiae deletion strains, locus YPR119W, strain clb2, hits give low values 1 | S. cerevisiae deletion strains, locus YPR141C, strain kar3, hits give low values 1.01 | S. cerevisiae deletion strains, locus YPR167C, strain met16, hits give low values 1.01 | S. cerevisiae deletion strains, strain wtn01, hits give low values 0.983 | S. cerevisiae strains, strain wild type, hits give low values 0.966
active: S. cerevisiae deletion strains, locus YDR388W, hits give low values 0.908 | S. cerevisiae deletion strains, locus YGR229C, strain SMI1, hits give low values 0.609 | S. cerevisiae deletion strains, locus YHR030C, strain SLT2, hits give low values 0.652 | S. cerevisiae deletion strains, locus YLR262C, strain YPT6, hits give low values 0.597 | S. cerevisiae deletion strains, locus YMR307W, strain GAS1, hits give low values 0.586 | S. cerevisiae deletion strains, locus YNL298W, strain CLA4, hits give low values 0.896 | S. cerevisiae deletion strains, locus YNL307C, strain MCK1, hits give low values 0.841 | S. cerevisiae deletion strains, locus YPR163C, strain tif3, hits give low values 0.884
